Assay outcomes from PubChem BioAssay.
Shown are actives, neighbours in structure and some others; about 2.9% of the full set was active somewhere.
HSF-1 act = HSF-1 activators, primary screen, NIH3T3-HGL cells, MG132 stress, luminescence, single point; NIH3T3-HGL HSF-1 luciferase reporter, 8 h; 100% = twice DMSO control signal; activation, % at 9 µM; actives 1.7% (n = 300,000); AID 504408, 2011;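 active = mean replicate activation of at least 50% with a set share of replicates each reaching 50%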
HSF1 inh = HSF1 inhibitors in luciferase reporter cells, primary screen, cell-based, NIH3T3, luminescence | NIH3T3-HGL HSE-luciferase, MG132-induced, luminescence 8 h; active compounds read low | activity change, negative = inhibition, % at 7.5 µM (by protocol) | actives 0.77% (n = 300,000);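 active = more than half of replicate wells show activity change below -50%, luminescence cut by over half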;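 note: luciferase reports HSF-1 transcriptional activity via heat shock element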
S1P4 antag = S1P4 receptor antagonists, primary screen, cell-based; S1P4-expressing cells, antagonist mode, reporter read-out; inhibition, % at 4.98 µM; actives 0.26% (n = 220,000); AID 1510, 2009; in the data active = inhibition above about 29%
S1P3 antag-1 = S1P3 receptor antagonists, primary screen, cell-based | Sphingosine 1-phosphate receptor 3 (Homo sapiens), Q99500 | CHO S1P3 NFAT-BLA reporter, FRET fluorescence, antagonist mode | inhibition, % at 4.98 µM | actives 0.27% (n = 170,000);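 active = inhibition above the plate cutoff, the mean inhibition of test wells on that plate plus 3 SD, cut at about 28% in these data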;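 note: cells challenged with S1P at its EC80 of 0.8 µM; blue over green emission ratio from cleaved BLA substrate after 4 h stimulation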
Target sequence (Q99500 whole entry, looked up): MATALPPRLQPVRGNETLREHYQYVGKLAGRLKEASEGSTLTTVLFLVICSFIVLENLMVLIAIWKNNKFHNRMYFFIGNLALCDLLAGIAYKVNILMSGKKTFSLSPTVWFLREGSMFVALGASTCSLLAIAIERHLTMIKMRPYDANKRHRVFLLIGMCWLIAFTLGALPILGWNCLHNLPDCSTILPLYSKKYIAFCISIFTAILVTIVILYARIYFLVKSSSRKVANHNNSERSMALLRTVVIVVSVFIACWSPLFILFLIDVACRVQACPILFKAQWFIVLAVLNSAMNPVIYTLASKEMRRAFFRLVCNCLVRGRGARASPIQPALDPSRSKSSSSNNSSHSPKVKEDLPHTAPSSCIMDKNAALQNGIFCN
Hsp70 activator = Hsp70 transcriptional activators, primary screen, cell-based, HeLa, Hsp70 promoter luciferase, luminescence, 10 µM | HeLa Hsp70 promoter luciferase reporter; scaled: vehicle 0, proteasome-inhibitor control 100% | activation, % at 10 µM | actives 0.04% (n = 200,000) | AID 1203, 2008;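 active = activation above the mean across all tested compounds plus 3 SD, cutoff set per campaign, cut at about 5.5% in these data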
S1P4 agonist = S1P4 receptor agonists, primary screen, cell-based. S1P4-expressing cell line, agonist reporter assay. activation, % at 4.98 µM. actives 0.35% (n = 220,000). AID 1509, 2009; in the data active = activation above about 11%
S1P3 antag-2 = S1P3 receptor antagonists, retest, confirmation, cell-based; shares compounds with S1P3 antag-1; CHO S1P3 NFAT-BLA reporter, FRET, antagonist mode; inhibition, % at 4.98 µM; actives 30% (n = 240);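 active = inhibition above the hit threshold that was computed for the earlier primary screen, cut at about 30% in these data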
A number is an active result; 0 = inactive; - = no result given.

SMILES	HSF-1 act	HSF1 inh	S1P4 antag	S1P3 antag-1	Hsp70 activator	S1P4 agonist	S1P3 antag-2
O=C(Nc1ccc(Br)cc1)C(c1ccccc1)c1ccccc1	0	0	0	57.0	0	0	68.6
CCOc1ncccc1C(=O)OCC(=O)Nc1nnc(-c2ccccc2)o1	0	0	-	-	-	-	-
Cc1ccccc1OCC(=O)Nc1ccc(N2CCN(S(C)(=O)=O)CC2)cc1	0	0	0	0	0	0	-
CCS(=O)(=O)N1CCC(C(=O)NCCN2CCOCC2)CC1	0	0	0	0	0	0	-
c1ccc2c(c1)OCC(CNc1ncnc3sccc13)O2 (stereo unspecified)	0	0	0	43.3	0	0	0
Cc1nn2c(c1-c1ccc(Cl)cc1)N=C(c1ccco1)CC2c1ccccc1 (stereo unspecified)	0	0	0	-	0	0	-
CCCNC(=O)c1ccc2c(=O)c(O)c(-c3ccc(F)cc3)[nH]c2c1	0	0	-	-	-	-	-
CCc1ccc(NC(=O)C(CC)c2ccccc2)cc1 (stereo unspecified)	0	0	0	29.2	0	0	0
COc1cnc(-c2ccccn2)nc1NC(C)C	0	0	0	28.6	0	0	0
NC(=O)CSCc1cccc(Br)c1	0	0	0	0	0	0	-
Cn1c(CNC(=O)CCNC(=O)c2cccc(F)c2)cc(=O)n(C)c1=O	0	0	-	-	-	-	-
Cc1ccc([N+](=O)[O-])cc1N=C1C(=O)Nc2ccccc21	0	0	-	-	-	-	-
O=C(Nc1ccc2ccccc2c1)C(c1ccccc1)C1CCCC1 (stereo unspecified)	0	0	0	55.3	0	0	65.8
O=C(Nc1ccc(F)cc1F)c1c(C(F)(F)F)ccnc1Oc1ccc(Cl)cc1	0	0	0	44.2	-	0	55.5
COc1ccc(Cn2c(CO)cnc2SCC(=O)Nc2cccc(NC(C)=O)c2)cc1	0	0	-	-	-	-	-
Cc1ccc(NC(=O)C(c2ccccc2)C2CCCC2)cc1 (stereo unspecified)	0	0	0	59.8	0	0	70.1
COc1ccc(CCNc2ncnc3sccc23)cc1OC	0	0	0	49.1	0	0	0
CCOC(=O)N1CCC(N(CCN(C)C)C(=S)Nc2cc(Cl)cc(Cl)c2)CC1	0	0	0	29.0	0	0	0
O=Nc1c(-c2c(O)[nH]c3cc(Br)ccc23)[nH]c2ccccc12	0	0	-	-	-	-	-
COc1cnc(-c2ccccn2)nc1Oc1ccc(F)cc1F	-	-	0	28.5	0	0	0
Cc1nc(-c2ccc(S(=O)(=O)Oc3ccccc3Cl)s2)cs1	0	0	0	0	-	0	-
O=C(Nc1nc2c(F)cc(F)cc2s1)C1CC1	0	0	-	-	-	-	-
COC(=O)Cc1ccc(O)c(N)c1	0	0	0	0	0	0	-
O=C(CC12CC3CC(CC(Br)(C3)C1)C2)Nc1nncs1	0	0	-	-	-	-	-
CC(C)CNC(=O)c1cnn2c(C(F)(F)F)cc(C(F)(F)F)nc12	0	0	0	0	-	0	-
SMILES	HSF-1 act	HSF1 inh	S1P4 antag	S1P3 antag-1	Hsp70 activator	S1P4 agonist	S1P3 antag-2
CCCCNC(=O)COC(=O)c1c2c(nc3ccccc13)/C(=C/c1cccs1)CC2	-	-	0	36.7	0	0	0
C/C(=N\Nc1ccc([N+](=O)[O-])cc1)c1ccc(O)cc1	0	0	0	34.3	0	0	0
CCc1nn(C(C)C(=O)NC2CCCCCC2)c(=O)c2cc3occc3n12 (stereo unspecified)	0	0	-	-	-	-	-
CCC(C)(C)C1CCc2c(sc(N)c2C(N)=O)C1 (stereo unspecified)	0	0	0	38.1	0	0	0
CCOc1ccccc1C(=O)Nc1cc(Cl)ccc1O	0	0	0	0	0	0	-
Cc1ccc(Nc2nc(-c3cccnc3)nc3ccccc23)cc1	0	0	0	35.1	-	0	0
Cc1c(Cl)cn2c(=O)cc(CN(C)Cc3nc4ccccc4c(=O)[nH]3)nc2c1Cl	0	0	0	34.3	0	0	0
CC(C)CC1c2[nH]c3ccccc3c2CCN1C(=O)CCC(=O)N(C)C (stereo unspecified)	0	0	0	0	0	0	-
O=C(Cn1c(=O)oc2cccnc21)Nc1ccc(C(F)(F)F)cc1	0	0	0	0	-	0	-
CNc1nc(Nc2ccccc2)nc(OCC(F)(F)F)n1	0	0	0	38.8	0	0	0
N=C1SCC(=O)N1c1nc(-c2ccccc2)cs1	0	0	0	-	0	0	-
OCCNCCCOc1cc(Cl)ccc1Cl	0	0	0	36.4	0	0	0
CCNC(=S)Nc1ccc(S(=O)(=O)Nc2cc(C)nc(C)n2)cc1	0	0	0	0	0	0	-
CNC(=S)N1CCC(c2nc3ccccc3s2)CC1	0	0	0	0	0	0	-
CNc1nc2cc([N+](=O)[O-])c([N+](=O)[O-])cc2nc1NC	0	0	0	54.1	0	0	34.1
Cc1ccc(Oc2ccc(C=O)cn2)cc1	0	0	0	33.6	0	0	0
CNc1ccccc1C(C)(C)c1cn(-c2ccc([N+](=O)[O-])cc2)nn1	0	0	-	-	-	-	-
CC1C(c2ccccc2)N(C)C(c2ccccc2)CC1(O)c1ccc(F)cc1 (stereo unspecified)	0	0	0	30.6	0	0	47.9
O=[N+]([O-])c1ccc(/C=C/C2=NN(c3ccccc3)C(c3ccco3)C2)o1 (stereo unspecified)	0	0	0	38.5	0	0	0
COc1ccc(S(=O)(=O)N2CCCOC2CNC(=O)C(=O)NCCc2ccco2)cc1C (stereo unspecified)	0	0	-	-	-	-	-
O=C(Nc1ccc(Cl)cc1)Nc1cccc2nsnc12	0	0	0	29.2	-	0	0
Cn1c(SCC2CCCCC2)nnc1-c1ccncc1	0	0	0	0	0	0	-
COc1ccccc1-c1nn2c(=O)cc(C)nc2s1	0	0	0	-	0	0	-
NC(=O)c1cc(Br)cc(C2CCCCC2)c1O	0	0	0	0	-	0	-
Cc1ccc(NC(=S)N(N)CCO)cc1	0	0	0	0	0	0	-
Cc1ccc(OCc2nnc(SCC(N)=O)n2N)cc1	0	0	0	0	0	0	-
CCOC(=O)C1CCCN(S(=O)(=O)c2ccc(S(=O)(=O)N(CC)CC)cc2)C1 (stereo unspecified)	0	0	0	48.0	0	0	0
COc1ccc2cc3cc(C(=O)NCc4cccnc4)oc3nc2c1	0	0	0	30.1	0	0	0
C/C=C/c1ccc(OCC(=O)Nc2cc(S(=O)(=O)N3CCOCC3)ccc2N2CCCC2)c(OC)c1	0	0	-	-	-	-	-
